Source: PubChem BioAssay AID1159580 (chemical genetic matrix, 2015)
About 2,000 (36%) of roughly 5,500 compounds were called active. About 18% were inconclusive and are not listed. Cut-off read from the data, not from the text of the source: active = normalized growth mostly below about 0.91 (no sharp cut-off); inconclusive = no clear call, values can overlap the other calls; inactive = mostly above about 0.92. This is one part of the list.

Experiment: chemical genetic growth profiling, strain panel (AID 1159580);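 note: tested at 20 µM; growth read once vehicle control cultures reached saturation at 30 °C; 1 = growth at the plate median or of vehicle wells; lower values mean less growth of the strain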
Conditions: S. cerevisiae deletion strains, growth OD

Measured: normalized growth

CCCCCCCCCCCCC[N+](C)(C)Cc1ccccc1
active: locus YJR075W, strain HOC1, hits give low values 0.0621 | locus YKL009W, strain mrt4, hits give low values 0.102 | locus YKL068W, hits give low values 0.0707 | locus YKL085W, strain MDH1 (second series), hits give low values 0.0622 | locus YKL085W, strain MDH1, hits give low values 0.0622 | locus YKL160W, strain elf1, hits give low values 0.0609 | locus YKL190W, strain CNB1, hits give low values 0.0462 | locus YKR001C, strain vps1, hits give low values 0.0665 | locus YKR026C, strain gcn3, hits give low values 0.0645 | locus YKR091W, strain srl3, hits give low values 0.0591 | locus YLL001W, strain dnm1, hits give low values 0.0643 | locus YLL026W, hits give low values 0.0581 | locus YLL041C, strain sdh2, hits give low values 0.0534 | locus YLR027C, strain aat2, hits give low values 0.0632 | locus YLR039C, strain RIC1, hits give low values 0.0768 | locus YLR058C, strain SHM2, hits give low values 0.0468 | locus YLR102C, strain apc9, hits give low values 0.0591 | locus YLR113W, strain HOG1, hits give low values 0.115 | locus YLR221C, strain rsa3, hits give low values 0.0601 | locus YLR258W, strain gsy2, hits give low values 0.0594 | locus YLR262C, strain YPT6 (second series), hits give low values 0.0813 | locus YLR262C, strain YPT6, hits give low values 0.0988 | locus YLR268W, strain sec22, hits give low values 0.0715 | locus YLR320W, strain mms22, hits give low values 0.0747 | locus YLR330W, strain CHS5, hits give low values 0.0507 | locus YLR342W, strain FKS1 (second series), hits give low values 0.0621 | locus YLR342W, strain FKS1, hits give low values 0.0644 | locus YLR357W, strain rsc2, hits give low values 0.114 | locus YLR370C, strain arc18, hits give low values 0.0615 | locus YLR371W, strain rom2, hits give low values 0.0625 | locus YLR384C, strain iki3, hits give low values 0.0574 | locus YLR418C, strain cdc73, hits give low values 0.0973 | locus YML016C, strain PPZ1, hits give low values 0.0455 | locus YML032C, strain rad52, hits give low values 0.0731 | locus YML120C, strain ndi1, hits give low values 0.0563 | locus YML124C, strain tub3, hits give low values 0.0618 | locus YMR058W, strain fet3, hits give low values 0.064 | locus YMR078C, strain ctf18, hits give low values 0.0768 | locus YMR125W, strain sto1, hits give low values 0.0739 | locus YMR129W, hits give low values 0.0593 | locus YMR205C, strain PFK2, hits give low values 0.0873 | locus YMR223W, strain ubp8, hits give low values 0.0651 | locus YMR231W, strain pep5, hits give low values 0.0683 | locus YMR307W, strain GAS1, hits give low values 0.11
